Test results from PubChem BioAssay (NCI).
About 83,000 compounds went through this panel and 20% of them were active in at least one assay; those are over-represented in the sample as a whole.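 The endpoint reported here, percent growth, reads 100 for growth as untreated, 0 for no net growth and -100 for all cells dead.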 Activity calls are given as the source filed them. How the source made its calls: active means growth percent below 10; inactive means the rest.

Key:
Assay in all cases: NCI-60 one-dose screen, 48 h (100 = growth as untreated, 0 = no growth, -100 = all killed)
NCI-H23 lung = conditions: 10 µM unless noted
DU-145 prostate = conditions: 10 µM unless noted
MDA-MB-231 breast = conditions: 10 µM unless noted
SF-268 CNS = conditions: 10 µM unless noted
SF-539 CNS = conditions: 10 µM unless noted
M14 melanoma = conditions: 10 µM unless noted
HCT-15 colon = conditions: 10 µM
HT29 colon = conditions: 10 µM unless noted
SNB-75 CNS = conditions: 10 µM unless noted
PC-3 prostate = conditions: 10 µM unless noted
UACC-62 melanoma = conditions: 10 µM unless noted
SK-MEL-28 melanoma = conditions: 10 µM unless noted
SN12C renal = conditions: 10 µM unless noted
ACHN renal = conditions: 10 µM unless noted
OVCAR-8 ovarian = conditions: 10 µM unless noted
OVCAR-5 ovarian = conditions: 10 µM unless noted
NCI/ADR-RES ovarian = conditions: 10 µM unless noted
MDA-MB-435 melanoma = conditions: 10 µM unless noted
HCT-116 colon = conditions: 10 µM unless noted
KM12 colon = conditions: 10 µM unless noted

Measured: growth

C[C@]12CC[C@@H]3c4ccc(OC(=O)Cc5ccc(N(CCCl)CCCl)cc5)cc4CC[C@H]3[C@@H]1CC[C@@H]2OC(=O)Cc1ccc(N(CCCl)CCCl)cc1
inactive: NCI-H23 lung 119% | DU-145 prostate 103% | MDA-MB-231 breast 102% | SF-268 CNS 108% | SF-539 CNS 103% | M14 melanoma 107% | HCT-15 colon 113% | HT29 colon 117% | SNB-75 CNS 84.7% | PC-3 prostate 84.8% | UACC-62 melanoma 88% | SK-MEL-28 melanoma 117% | SN12C renal 92.3% | ACHN renal 109% | OVCAR-8 ovarian 109% | OVCAR-5 ovarian 105% | NCI/ADR-RES ovarian 55.9% | MDA-MB-435 melanoma 112% | HCT-116 colon 104% | KM12 colon 111%

CC12CCC(=O)C=C1C(O)CC1C2CCC2(C)C(O)CCC12 (stereo not drawn)
inactive: NCI-H23 lung 100% | DU-145 prostate 102% | MDA-MB-231 breast 114% | SF-268 CNS 98% | SF-539 CNS 98.7% | M14 melanoma 105% | HCT-15 colon 106% | HT29 colon 108% | SNB-75 CNS 94.5% | PC-3 prostate 95% | UACC-62 melanoma 99.5% | SK-MEL-28 melanoma 115% | SN12C renal 105% | ACHN renal 117% | OVCAR-8 ovarian 105% | OVCAR-5 ovarian 108% | NCI/ADR-RES ovarian 108% | MDA-MB-435 melanoma 112% | HCT-116 colon 99% | KM12 colon 98.8%

N#[N+]c1cnc([O-])[nH]c1=O
active: NCI/ADR-RES ovarian -8.91%
inactive: NCI-H23 lung 26.9% | DU-145 prostate 99.9% | MDA-MB-231 breast 95.5% | SF-268 CNS 97.5% | SF-539 CNS 97.5% | M14 melanoma 108% | HCT-15 colon 89.1% | HT29 colon 105% | SNB-75 CNS 74.7% | PC-3 prostate 92.7% | UACC-62 melanoma 85.6% | SK-MEL-28 melanoma 104% | SN12C renal 84.9% | ACHN renal 94.4% | OVCAR-8 ovarian 88.7% | OVCAR-5 ovarian 83.9% | MDA-MB-435 melanoma 106% | HCT-116 colon 108% | KM12 colon 100%

O=S(=O)(O)c1ccc(-c2ccc([As](=O)(O)O)cc2)cc1
inactive: NCI-H23 lung 105% | DU-145 prostate 110% | MDA-MB-231 breast 104% | SF-268 CNS 98.5% | SF-539 CNS 105% | M14 melanoma 100% | HCT-15 colon 103% | HT29 colon 99.1% | SNB-75 CNS 87.1% | PC-3 prostate 98% | UACC-62 melanoma 98% | SK-MEL-28 melanoma 103% | SN12C renal 104% | ACHN renal 105% | OVCAR-8 ovarian 93.8% | OVCAR-5 ovarian 106% | NCI/ADR-RES ovarian 108% | MDA-MB-435 melanoma 103% | HCT-116 colon 108% | KM12 colon 105%

CC1CC=CCC12C(=O)NC(=S)NC2=O (stereo not drawn)
inactive: NCI-H23 lung 113% | DU-145 prostate 122% | MDA-MB-231 breast 117% | SF-268 CNS 115% | SF-539 CNS 98.8% | M14 melanoma 114% | HCT-15 colon 103% | HT29 colon 107% | SNB-75 CNS 81.4% | PC-3 prostate 98.4% | UACC-62 melanoma 105% | SK-MEL-28 melanoma 101% | SN12C renal 99.8% | ACHN renal 106% | OVCAR-8 ovarian 104% | OVCAR-5 ovarian 103% | NCI/ADR-RES ovarian 113% | MDA-MB-435 melanoma 106% | HCT-116 colon 108% | KM12 colon 116%

CC1(C)N=C(N)N=C(N)N1c1ccc(CCCCc2ccc(S(=O)(=O)F)cc2)c(Cl)c1
inactive: NCI-H23 lung 29.8% | DU-145 prostate 30.6% | MDA-MB-231 breast 34.3% | SF-268 CNS 25.6% | SF-539 CNS 22.9% | M14 melanoma 24.3% | HCT-15 colon 29.5% | SNB-75 CNS 63.2% | UACC-62 melanoma 18.3% | SK-MEL-28 melanoma 48.4% | ACHN renal 22.1% | OVCAR-8 ovarian 16.5% | OVCAR-5 ovarian 40.3% | NCI/ADR-RES ovarian 103% | MDA-MB-435 melanoma 15.7% | HCT-116 colon 12.8% | KM12 colon 22.4%
active: HT29 colon 8.74% | PC-3 prostate 7.48%

CNC(=O)Oc1cccc(OC)c1
inactive: NCI-H23 lung 101% | DU-145 prostate 115% | MDA-MB-231 breast 93.3% | SF-268 CNS 118% | SF-539 CNS 111% | M14 melanoma 107% | HCT-15 colon 112% | HT29 colon 103% | PC-3 prostate 109% | UACC-62 melanoma 100% | SK-MEL-28 melanoma 111% | SN12C renal 93.3% | ACHN renal 109% | OVCAR-8 ovarian 108% | OVCAR-5 ovarian 113% | NCI/ADR-RES ovarian 106% | MDA-MB-435 melanoma 95.5% | HCT-116 colon 103% | KM12 colon 112%

C[As](=O)(O)c1ccc(C(=O)O)cc1
inactive: NCI-H23 lung 110% | DU-145 prostate 109% | MDA-MB-231 breast 102% | SF-268 CNS 110% | SF-539 CNS 102% | M14 melanoma 104% | HCT-15 colon 99.2% | HT29 colon 108% | SNB-75 CNS 90.2% | PC-3 prostate 97.9% | UACC-62 melanoma 101% | SK-MEL-28 melanoma 106% | SN12C renal 107% | ACHN renal 114% | OVCAR-8 ovarian 101% | OVCAR-5 ovarian 115% | NCI/ADR-RES ovarian 108% | MDA-MB-435 melanoma 98.4% | HCT-116 colon 110% | KM12 colon 111%
